The panel holds about 79,000 compounds, 15% with a hit somewhere; the sample as a whole holds those more often. Active and inactive are the calls of the source. Cut-off read from the data, not from the text of the source: active = growth inhibition above about 70%; inactive = the rest.
Key:
[1] = NCI Yeast Anticancer Drug Screen. Data for the rad50 strain (AID 155);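 note: 0% = growth of vehicle-only cultures of the same strain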; settings: S. cerevisiae rad50 strain growth inhibition; at 50.0 µM; stronger effect = higher value
Method in brief: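 Genetically altered yeast (DNA repair pathway); compound treatment; growth inhibition vs vehicle ctrl.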

[2] = NCI Yeast Anticancer Drug Screen. Data for the mec2-1 strain (AID 157); settings: S. cerevisiae mec2-1 strain, at 50.0 µM, stronger effect = higher value
Method in brief: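 Cells of the genetically defined mec2-1 yeast strain are incubated with test compound. Inhibition of growth is calculated against vehicle-treated controls.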

[3] = NCI Yeast Anticancer Drug Screen. Data for the sgs1 mgt1 strain (AID 161);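 note: 0% = growth of cultures given vehicle only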; settings: S. cerevisiae sgs1 mgt1 strain, at 50.0 µM, stronger effect = higher value
Method in brief: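 Test agents were incubated with a DNA-repair-mutant yeast strain. Growth was then read and compared against vehicle-treated controls.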

[4] = NCI Yeast Anticancer Drug Screen. Data for the cln2 rad14 strain (AID 165);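 note: 0% = growth equal to vehicle treated cultures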; settings: S. cerevisiae cln2 rad14 strain, at 50.0 µM, stronger effect = higher value
Method in brief: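 The screen exposed genetically defined yeast (cln2 rad14) to test compounds and scored growth inhibition relative to vehicle-treated controls.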

[5] = NCI Yeast Anticancer Drug Screen. Data for the bub3 strain (AID 167); settings: S. cerevisiae bub3 mutant strain, at 50.0 µM, stronger effect = higher value
Method in brief: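 Yeast carrying a defined mutation is treated with each compound, and growth is compared with that of vehicle-exposed cells to give inhibition.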

[6] = NCI Yeast Anticancer Drug Screen. Data for the mlh1 rad18 strain (AID 175); settings: S. cerevisiae mlh1 rad18 strain growth inhibition; at 50.0 µM; stronger effect = higher value
Method in brief: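 Compound-treated yeast growth, normalised to vehicle controls. Strain bears defined DNA repair mutations.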

Measured: growth inhibition

COc1ccc2c(c1)C13CCCCC1C(C2)[N+](C)([O-])CC3 (configuration not stated)
inactive: [1] -6.8% | [2] -19.1% | [3] 6.35% | [4] -38.1% | [5] -10.9% | [6] 4.95%

COc1cccc(N2CCNCC2)c1
inactive: [1] -5.2% | [2] -12.6% | [3] 12.4% | [4] 4.2% | [5] -6.6% | [6] 25.1%

NC(CCC(=O)NC(CSc1ccc([N+](=O)[O-])cc1[N+](=O)[O-])C(=O)NCC(=O)O)C(=O)O (configuration not stated)
inactive: [1] 0.05% | [2] -4.75% | [3] 12.2% | [4] 8.7% | [5] 3.2% | [6] -11.1%

O=[As](O)(O[As](=O)(O)c1ccccc1)c1ccccc1
inactive: [1] 24.4% | [2] 18.1% | [3] 17.1% | [4] 5% | [5] -0.05% | [6] 28.5%

CN(C(=O)COc1ccc([N+](=O)[O-])cc1Cl)c1ccc(S(=O)(=O)F)cc1
inactive: [1] 13.8% | [2] -1.85% | [3] -10.9% | [4] -10.4% | [5] 1.25% | [6] 16.5%

COC(=O)C(C)N(CCCl)P1(=O)OCCCN1CCCl (configuration not stated)
inactive: [1] 49.2% | [2] 24.8% | [3] -6.15% | [4] 8.7% | [5] -20.6% | [6] 20.6%

O=C(O)/C=C/c1ccc(S(=O)(=O)F)cc1
inactive: [1] 36.4% | [2] -16% | [3] 16.6% | [4] 15.9% | [5] 34% | [6] 20.6%

c1cc(C[N+]23CN4CN(CN(C4)C2)C3)cs1
inactive: [1] -5.75% | [2] 14.2% | [3] 3.95% | [4] -7.65% | [5] 1.55% | [6] -13.7%

CC(C)C(C)(O)C#N (configuration not stated)
inactive: [1] 2.2% | [2] -2.1% | [3] 2.6% | [4] -23.4% | [5] 2.9% | [6] 17.9%

CP(C)(=S)P(C)(C)=S
inactive: [1] 10.8% | [2] 6.05% | [3] 14.6% | [4] -9.1% | [5] 3.05% | [6] -18.5%

[CH3][Sn]([CH3])([Br])[CH2]CCBr
active: [1] 84.2% | [2] 88.1% | [3] 89.2% | [5] 95% | [6] 96.5%
inactive: [4] 48.5%

COC(=O)C[N+]1(C)C2CCC1CC(O)C2 (configuration not stated)
inactive: [1] 1.5% | [2] 2.75% | [3] 0.55% | [4] -23.3% | [5] -17.1% | [6] 9.95%

NC(=O)Cc1ccccc1
inactive: [1] -17.1% | [2] -14.9% | [3] -6.55% | [4] 8.75% | [5] -2.45% | [6] 24.9%

COc1ccc(C(C)CNCc2ccccc2)cc1 (configuration not stated)
inactive: [1] 0.3% | [2] -1.35% | [3] 21.1% | [4] -10.8% | [5] -1.7% | [6] -1.45%

C[CH2][Sn]([I])([CH2]C)[CH2]C
active: [1] 96% | [2] 98% | [3] 97.1% | [4] 98.3% | [5] 98.1% | [6] 98.5%

CCCC[As](=O)(O)CC(C)C
inactive: [1] -3.2% | [2] -1.75% | [3] -7.4% | [4] 4.9% | [5] -14.2% | [6] 1.2%

COC(=O)C1=CCCN(C)C1
inactive: [1] 0.15% | [2] -0.6% | [3] 10.2% | [4] -0.4% | [5] 2.15% | [6] 3.7%

O=NNc1cc(=O)[nH]c(=O)[nH]1
inactive: [1] 5.4% | [2] -4.5% | [3] -3.85% | [4] -39.2% | [5] -7.6% | [6] -6.5%

CCCCCCCC(=O)O.[Ni]
inactive: [1] -15.1% | [2] -0.6% | [3] -2.3% | [4] 8.45% | [5] -18.4% | [6] -18.5%

O=P(O)(Nc1ccccc1)Nc1ccccc1
inactive: [1] 21.7% | [2] 33.4% | [3] 21% | [4] -15.1% | [5] 25.3% | [6] 15.3%

NC1CC2NC3CCCCC3NC2CC1N (configuration not stated)
inactive: [1] 14.8% | [2] 6.25% | [3] -0.6% | [4] 19.5% | [5] -22.4% | [6] 6.55%

Oc1ccccc1C=NCCN=Cc1ccccc1O.[Zn+2]
inactive: [1] -29.2% | [2] -2.2% | [3] -25.1% | [4] -53.8% | [5] -7.8% | [6] -17.9%

CC1(Cl)C(=O)NC(=O)NC1O (configuration not stated)
inactive: [1] 4.45% | [2] 2.5% | [3] 12.2% | [4] 20.4% | [5] 0.1% | [6] 19.1%

CCOC(=O)C(Br)CBr (configuration not stated)
inactive: [1] 6.35% | [2] -17.9% | [3] 4.85% | [4] -2.3% | [5] -16.1% | [6] 23.1%

CC(C)NCc1ccccc1
inactive: [1] -4.25% | [2] -12.3% | [3] 19.5% | [4] 9.8% | [5] 7.35% | [6] -6.05%

C1=C(c2ccccc2)CCN(C2(c3ccccc3)CCCCC2)C1
inactive: [1] -5.6% | [2] 0.75% | [3] -4.2% | [4] -33.5% | [5] 16.5% | [6] 9.35%

c1cc2n[se]nc2cc1-c1ccc2n[se]nc2c1
inactive: [1] 26.7% | [2] -11.8% | [3] -7.85% | [4] -40.2% | [5] -9.55% | [6] -17.4%

O=C(O)c1cc(Cl)nc(Cl)c1
inactive: [1] -2.1% | [2] 22% | [3] 2.05% | [4] -26.2% | [5] 17.4% | [6] -14.8%

NC(=O)Oc1ccccc1
inactive: [1] -4.5% | [2] -26.4% | [3] 5.4% | [4] 12.1% | [5] -10% | [6] -3.6%

C[CH2][Sn]([CH2]C)([S]c1nc(O)cc(=O)[nH]1)[S]c1nc(O)cc(=O)[nH]1
inactive: [1] 32.5% | [2] 41.9% | [3] -18.1% | [4] 7.9% | [5] 21.9% | [6] 25.1%

CC(C)NCCc1c[nH]c2ccccc12
inactive: [1] 3% | [2] -7.15% | [3] 12.4% | [4] -60% | [5] 13.3% | [6] 1.65%

CCC(=O)OC1(c2ccccc2)CCN(CCC(O)c2ccccc2)CC1C (configuration not stated)
inactive: [1] -14.9% | [2] -1.45% | [3] 1.45% | [4] -34.9% | [5] 1.1% | [6] 6.2%

O=C(O)C(=O)O.[NH2-].[NH2-].[Pt+2]
inactive: [1] 8.3% | [2] -4.9% | [3] 0.15% | [4] -5.05% | [5] 2.6% | [6] -3.8%

CCOP(=O)(OCC)O/N=C(/c1ccccc1)C(C)C
inactive: [1] 25.4% | [2] 4.85% | [3] 19.9% | [4] 10.3% | [5] -0.1% | [6] 2.4%

C[N+](C)(C)CC1(COC(=O)C(O)(c2ccccc2)c2ccccc2)CCCCC1
inactive: [1] -3.5% | [2] 6.45% | [3] -16.8% | [4] -7.2% | [5] -2.95% | [6] 5.05%

COc1ccc2c3c1OC1C(OC)(OC)CC4(C=C2)CN(C)CCC314 (configuration not stated)
inactive: [1] -31% | [2] -22.4% | [3] -20.4% | [4] -11.4% | [5] -23.9% | [6] -11.8%

Cc1ccc(OP(=O)(Oc2ccc(C)cc2)Oc2ccc(C)cc2)cc1.Cc1ccc(OP(=O)(Oc2ccc(C)cc2)Oc2ccc(C)cc2)cc1.Cc1ccc(OP(=O)(Oc2ccc(C)cc2)Oc2ccc(C)cc2)cc1.Cc1ccc(OP(=O)(Oc2ccc(C)cc2)Oc2ccc(C)cc2)cc1.[O-][Cl+3]([O-])([O-])O.[Zn+2]
inactive: [1] 3.45% | [2] 9.9% | [3] 0.55% | [4] 6.45% | [5] 5.1% | [6] -21.9%

CCOP(=O)(NC(C)(C)C)OCC
inactive: [1] -15.1% | [2] -54% | [3] -21.4% | [4] 8% | [5] -26.1% | [6] -12.8%

CCC1(CCC(C)C)C(=O)NC(=O)N(c2ccccc2)C1=O (configuration not stated)
inactive: [1] 1.2% | [2] -1.5% | [3] -4.5% | [4] 7.2% | [5] 8.3% | [6] -9.25%

CN(C)c1ccc(NP(=O)(Nc2ccc(N(C)C)cc2)N(CCCl)CCCl)cc1
inactive: [1] 24.2% | [2] 2.1% | [3] 11% | [4] 5.8% | [5] 12.2% | [6] 7.6%

COP(=O)(OC)C(C)(C)NC(=O)NC(F)(F)F
inactive: [1] -1.9% | [2] -14.9% | [3] -24.6% | [4] 28.9% | [5] 11.1% | [6] -4.25%

O=C(Nc1c(Cl)cc([N+](=O)[O-])cc1Cl)C(=O)C1C(=O)NC(=S)NC1=O
inactive: [1] 11.9% | [2] -28.4% | [3] -12.1% | [4] 7.65% | [5] 10.6% | [6] -5.9%

— PubChem BioAssay (NCI)
